Consider seven compounds from ChEMBL document CHEMBL1961873, “Compounds: GSK PKIS; Assays: Nanosyn kinase panel” (2012).

Test [1] has as its target MAP/microtubule affinity-regulating kinase 3 (Homo sapiens) (UniProt P27448). As to conditions: at 1 µM.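 Further: reported values are averaged percent inhibition of MARK3.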
Test [2] concerns the target T1, MAP/microtubule affinity-regulating kinase 4 (Homo sapiens) (UniProt Q96L34).
T1 sequence (whole entry): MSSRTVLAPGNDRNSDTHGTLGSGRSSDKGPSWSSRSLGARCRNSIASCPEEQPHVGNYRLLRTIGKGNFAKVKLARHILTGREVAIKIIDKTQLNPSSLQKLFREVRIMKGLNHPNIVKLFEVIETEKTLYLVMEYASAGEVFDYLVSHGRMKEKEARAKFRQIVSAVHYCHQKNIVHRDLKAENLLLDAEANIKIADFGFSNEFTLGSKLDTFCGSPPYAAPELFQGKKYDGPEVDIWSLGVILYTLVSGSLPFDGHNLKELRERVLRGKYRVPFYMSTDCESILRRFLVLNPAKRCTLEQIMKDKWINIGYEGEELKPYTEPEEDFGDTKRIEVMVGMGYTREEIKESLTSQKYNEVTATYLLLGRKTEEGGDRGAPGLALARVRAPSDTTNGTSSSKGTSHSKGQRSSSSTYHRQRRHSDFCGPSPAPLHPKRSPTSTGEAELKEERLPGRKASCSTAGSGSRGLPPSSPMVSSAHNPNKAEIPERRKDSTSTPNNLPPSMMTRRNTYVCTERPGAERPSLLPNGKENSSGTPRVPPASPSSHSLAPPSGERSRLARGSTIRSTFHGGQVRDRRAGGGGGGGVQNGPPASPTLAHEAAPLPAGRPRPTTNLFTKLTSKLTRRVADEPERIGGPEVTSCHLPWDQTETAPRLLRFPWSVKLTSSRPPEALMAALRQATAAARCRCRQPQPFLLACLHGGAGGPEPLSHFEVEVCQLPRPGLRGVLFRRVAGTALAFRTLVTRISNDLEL
As to conditions: at 0.1 µM.

In test [3] the target is T1, MAP/microtubule affinity-regulating kinase 4 (Homo sapiens). Particulars: at 1 µM.
The target in test [4] is Maternal embryonic leucine zipper kinase (Homo sapiens) (UniProt Q14680). Particulars: at 0.1 µM.
Test [5] shares this target. As to conditions: at 1 µM.
The target in test [6] is MAP kinase-interacting serine/threonine-protein kinase 1 (Homo sapiens) (UniProt Q9BUB5). As to conditions: at 0.1 µM.
Test [7] shares this target. Particulars: at 1 µM.
The target in test [8] is MAP kinase-interacting serine/threonine-protein kinase 2 (Homo sapiens) (UniProt Q9HBH9). As to conditions: at 0.1 µM.
The target is the same in test [9]. As to conditions: at 1 µM.
The target in test [10] is Serine/threonine-protein kinase MARK2 (Homo sapiens) (UniProt Q7KZI7). As to conditions: at 0.1 µM.
For test [11] the target is unchanged. As to conditions: at 1 µM.
Test [12] concerns the target PAS domain-containing serine/threonine-protein kinase (Homo sapiens) (UniProt Q96RG2). As to conditions: at 0.1 µM.
For test [13] the target is unchanged. As to conditions: at 1 µM.
The target of test [14] is Phosphorylase b kinase gamma catalytic chain, skeletal muscle/heart isoform (Homo sapiens) (UniProt Q16816). As to conditions: at 0.1 µM.
The target is the same in test [15]. As to conditions: at 1 µM.
Test [16] deals with T2, Phosphorylase b kinase gamma catalytic chain, liver/testis isoform (Homo sapiens) (UniProt P15735).
T2 sequence (whole entry): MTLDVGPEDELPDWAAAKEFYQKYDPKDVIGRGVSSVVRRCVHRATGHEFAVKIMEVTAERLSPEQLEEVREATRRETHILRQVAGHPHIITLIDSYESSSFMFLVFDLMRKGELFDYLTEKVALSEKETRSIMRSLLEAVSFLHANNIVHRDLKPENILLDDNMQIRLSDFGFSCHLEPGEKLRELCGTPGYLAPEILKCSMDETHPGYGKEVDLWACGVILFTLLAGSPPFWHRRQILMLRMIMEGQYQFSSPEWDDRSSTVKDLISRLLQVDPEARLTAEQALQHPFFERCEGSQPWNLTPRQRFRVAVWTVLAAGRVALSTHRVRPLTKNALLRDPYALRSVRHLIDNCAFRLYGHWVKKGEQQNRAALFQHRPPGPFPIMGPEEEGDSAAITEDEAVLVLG
As to conditions: at 0.1 µM.

Test [17] addresses T2, Phosphorylase b kinase gamma catalytic chain, liver/testis isoform (Homo sapiens). As to conditions: at 1 µM.
Test [18] has as its target Serine/threonine-protein kinase pim-1 (Homo sapiens) (UniProt P11309). As to conditions: at 0.1 µM.
Test [19] has the same target. Particulars: at 1 µM.
Test [20] deals with Serine/threonine-protein kinase pim-2 (Homo sapiens) (UniProt Q9P1W9). As to conditions: at 0.1 µM.
Chain of Serine/threonine-protein kinase pim-2 (Homo sapiens) (Q9P1W9 whole entry, looked up): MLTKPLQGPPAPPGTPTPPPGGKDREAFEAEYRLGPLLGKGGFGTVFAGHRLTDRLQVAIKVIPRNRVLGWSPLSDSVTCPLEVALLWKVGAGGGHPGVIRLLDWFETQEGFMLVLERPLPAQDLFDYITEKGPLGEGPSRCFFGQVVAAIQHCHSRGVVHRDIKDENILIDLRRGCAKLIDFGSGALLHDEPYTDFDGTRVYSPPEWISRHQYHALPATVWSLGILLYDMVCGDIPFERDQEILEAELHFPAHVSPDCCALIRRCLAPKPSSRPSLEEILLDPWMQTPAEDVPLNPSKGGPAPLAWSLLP

Chain of MAP/microtubule affinity-regulating kinase 3 (Homo sapiens) (P27448 whole entry, looked up): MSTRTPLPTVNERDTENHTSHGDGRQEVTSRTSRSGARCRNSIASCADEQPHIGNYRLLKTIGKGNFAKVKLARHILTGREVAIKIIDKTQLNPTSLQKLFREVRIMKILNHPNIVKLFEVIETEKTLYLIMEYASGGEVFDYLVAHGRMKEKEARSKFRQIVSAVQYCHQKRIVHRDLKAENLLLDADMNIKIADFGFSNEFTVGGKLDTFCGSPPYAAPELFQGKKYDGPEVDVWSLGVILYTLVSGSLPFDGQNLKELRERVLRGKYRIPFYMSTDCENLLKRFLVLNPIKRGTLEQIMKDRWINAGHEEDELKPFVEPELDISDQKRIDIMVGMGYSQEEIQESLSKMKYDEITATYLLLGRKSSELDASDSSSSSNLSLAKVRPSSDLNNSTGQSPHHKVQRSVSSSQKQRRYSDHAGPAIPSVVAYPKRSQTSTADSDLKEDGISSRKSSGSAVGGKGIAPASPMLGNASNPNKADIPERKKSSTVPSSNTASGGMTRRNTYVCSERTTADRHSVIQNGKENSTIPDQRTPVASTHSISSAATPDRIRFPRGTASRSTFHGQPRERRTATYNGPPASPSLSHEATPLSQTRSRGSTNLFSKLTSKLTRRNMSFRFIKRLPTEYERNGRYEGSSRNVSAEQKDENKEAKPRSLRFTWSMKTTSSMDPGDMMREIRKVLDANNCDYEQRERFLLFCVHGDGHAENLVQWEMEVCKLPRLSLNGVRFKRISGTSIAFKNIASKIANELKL
Chain of Serine/threonine-protein kinase MARK2 (Homo sapiens) (Q7KZI7 whole entry): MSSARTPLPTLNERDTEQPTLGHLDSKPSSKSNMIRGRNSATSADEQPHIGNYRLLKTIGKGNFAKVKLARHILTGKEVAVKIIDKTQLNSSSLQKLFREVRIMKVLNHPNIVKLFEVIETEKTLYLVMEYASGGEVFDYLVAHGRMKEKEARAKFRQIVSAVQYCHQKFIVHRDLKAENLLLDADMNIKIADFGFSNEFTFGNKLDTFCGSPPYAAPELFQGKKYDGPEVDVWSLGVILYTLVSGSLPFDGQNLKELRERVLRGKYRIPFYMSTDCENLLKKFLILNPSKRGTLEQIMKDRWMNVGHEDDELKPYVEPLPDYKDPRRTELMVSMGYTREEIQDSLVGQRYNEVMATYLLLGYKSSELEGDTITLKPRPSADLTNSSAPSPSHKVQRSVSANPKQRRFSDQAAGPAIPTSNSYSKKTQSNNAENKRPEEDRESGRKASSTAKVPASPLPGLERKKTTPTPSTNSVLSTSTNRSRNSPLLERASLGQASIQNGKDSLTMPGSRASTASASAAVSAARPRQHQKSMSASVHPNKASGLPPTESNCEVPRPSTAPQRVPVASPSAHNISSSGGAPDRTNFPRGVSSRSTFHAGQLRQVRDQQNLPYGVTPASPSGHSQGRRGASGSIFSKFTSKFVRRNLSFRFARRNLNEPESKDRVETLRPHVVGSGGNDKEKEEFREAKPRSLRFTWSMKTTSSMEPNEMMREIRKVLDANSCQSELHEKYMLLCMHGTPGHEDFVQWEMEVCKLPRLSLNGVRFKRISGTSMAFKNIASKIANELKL
Chain of Maternal embryonic leucine zipper kinase (Homo sapiens) (Q14680 whole entry, looked up): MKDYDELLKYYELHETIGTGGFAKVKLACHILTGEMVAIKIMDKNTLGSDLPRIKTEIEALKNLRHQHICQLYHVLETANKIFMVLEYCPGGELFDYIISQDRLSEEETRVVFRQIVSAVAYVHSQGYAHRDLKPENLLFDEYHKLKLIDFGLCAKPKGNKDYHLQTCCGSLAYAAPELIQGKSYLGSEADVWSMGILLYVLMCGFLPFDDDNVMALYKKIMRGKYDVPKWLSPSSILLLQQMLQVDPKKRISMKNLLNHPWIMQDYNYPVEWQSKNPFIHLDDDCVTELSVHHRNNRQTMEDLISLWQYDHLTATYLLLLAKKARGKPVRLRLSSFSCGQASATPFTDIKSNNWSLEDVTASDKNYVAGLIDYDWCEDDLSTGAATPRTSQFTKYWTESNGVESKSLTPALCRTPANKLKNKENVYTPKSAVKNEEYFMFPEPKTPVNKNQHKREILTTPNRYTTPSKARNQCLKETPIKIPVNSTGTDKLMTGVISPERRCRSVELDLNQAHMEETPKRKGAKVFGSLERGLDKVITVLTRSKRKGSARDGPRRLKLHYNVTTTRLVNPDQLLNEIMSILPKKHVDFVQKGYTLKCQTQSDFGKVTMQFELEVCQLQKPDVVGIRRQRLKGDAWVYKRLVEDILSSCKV
Chain of Serine/threonine-protein kinase pim-1 (Homo sapiens) (P11309 whole entry, looked up): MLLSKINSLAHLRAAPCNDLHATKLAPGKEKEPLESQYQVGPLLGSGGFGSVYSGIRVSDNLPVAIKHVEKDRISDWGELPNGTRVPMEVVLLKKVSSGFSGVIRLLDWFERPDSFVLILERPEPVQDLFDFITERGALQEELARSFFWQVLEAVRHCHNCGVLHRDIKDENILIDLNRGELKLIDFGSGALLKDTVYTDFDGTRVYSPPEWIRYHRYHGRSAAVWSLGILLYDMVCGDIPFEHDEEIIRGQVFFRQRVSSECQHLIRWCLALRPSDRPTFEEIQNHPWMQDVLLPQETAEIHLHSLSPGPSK
Chain of PAS domain-containing serine/threonine-protein kinase (Homo sapiens) (Q96RG2 whole entry, the tested form may be a part): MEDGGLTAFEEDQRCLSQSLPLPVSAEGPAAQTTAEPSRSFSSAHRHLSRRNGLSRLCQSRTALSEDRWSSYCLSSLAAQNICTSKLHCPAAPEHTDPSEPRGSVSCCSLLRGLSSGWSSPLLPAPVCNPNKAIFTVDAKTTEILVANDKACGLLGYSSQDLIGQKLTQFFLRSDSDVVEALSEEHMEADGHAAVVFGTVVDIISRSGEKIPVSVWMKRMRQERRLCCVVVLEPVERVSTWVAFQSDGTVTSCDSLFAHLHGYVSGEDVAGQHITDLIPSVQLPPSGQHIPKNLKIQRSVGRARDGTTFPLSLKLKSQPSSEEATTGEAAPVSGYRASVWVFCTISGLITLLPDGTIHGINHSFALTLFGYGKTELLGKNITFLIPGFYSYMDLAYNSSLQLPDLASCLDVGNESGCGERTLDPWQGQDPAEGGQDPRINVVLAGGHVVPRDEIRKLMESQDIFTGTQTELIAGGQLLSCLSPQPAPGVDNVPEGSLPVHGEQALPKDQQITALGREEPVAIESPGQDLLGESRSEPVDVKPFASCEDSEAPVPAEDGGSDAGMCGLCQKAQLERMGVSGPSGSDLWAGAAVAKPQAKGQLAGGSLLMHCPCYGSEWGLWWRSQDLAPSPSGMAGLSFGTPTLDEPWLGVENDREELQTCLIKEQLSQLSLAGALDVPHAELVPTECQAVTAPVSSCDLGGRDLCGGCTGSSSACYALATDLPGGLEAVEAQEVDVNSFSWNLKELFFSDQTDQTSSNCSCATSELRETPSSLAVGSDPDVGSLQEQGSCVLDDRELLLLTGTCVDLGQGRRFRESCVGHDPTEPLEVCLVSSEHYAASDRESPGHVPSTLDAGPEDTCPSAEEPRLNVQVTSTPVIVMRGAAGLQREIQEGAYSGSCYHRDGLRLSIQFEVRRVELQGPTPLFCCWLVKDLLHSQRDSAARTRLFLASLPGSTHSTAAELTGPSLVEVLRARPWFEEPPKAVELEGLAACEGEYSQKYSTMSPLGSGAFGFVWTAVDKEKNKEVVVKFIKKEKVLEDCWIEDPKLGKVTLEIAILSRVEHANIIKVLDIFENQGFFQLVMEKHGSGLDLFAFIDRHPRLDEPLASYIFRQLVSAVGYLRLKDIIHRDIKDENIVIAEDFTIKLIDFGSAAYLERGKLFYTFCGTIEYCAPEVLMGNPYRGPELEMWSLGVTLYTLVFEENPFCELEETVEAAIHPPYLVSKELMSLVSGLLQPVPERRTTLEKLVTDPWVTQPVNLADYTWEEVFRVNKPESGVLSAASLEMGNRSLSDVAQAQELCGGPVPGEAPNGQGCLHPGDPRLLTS
Chain of MAP kinase-interacting serine/threonine-protein kinase 1 (Homo sapiens) (Q9BUB5 whole entry, looked up): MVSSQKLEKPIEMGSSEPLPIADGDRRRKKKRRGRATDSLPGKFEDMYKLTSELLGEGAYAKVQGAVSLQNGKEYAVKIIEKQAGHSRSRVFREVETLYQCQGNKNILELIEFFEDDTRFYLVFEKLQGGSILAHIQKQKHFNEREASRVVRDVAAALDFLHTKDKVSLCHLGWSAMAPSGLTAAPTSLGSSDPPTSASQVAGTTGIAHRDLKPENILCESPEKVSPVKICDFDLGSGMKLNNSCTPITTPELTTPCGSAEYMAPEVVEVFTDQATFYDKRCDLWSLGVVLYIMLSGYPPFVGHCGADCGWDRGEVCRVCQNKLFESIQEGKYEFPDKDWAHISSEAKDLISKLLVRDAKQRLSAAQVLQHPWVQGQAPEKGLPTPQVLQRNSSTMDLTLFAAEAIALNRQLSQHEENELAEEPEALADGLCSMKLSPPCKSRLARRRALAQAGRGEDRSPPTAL
Chain of Phosphorylase b kinase gamma catalytic chain, skeletal muscle/heart isoform (Homo sapiens) (Q16816 whole entry, looked up, canonical isoform): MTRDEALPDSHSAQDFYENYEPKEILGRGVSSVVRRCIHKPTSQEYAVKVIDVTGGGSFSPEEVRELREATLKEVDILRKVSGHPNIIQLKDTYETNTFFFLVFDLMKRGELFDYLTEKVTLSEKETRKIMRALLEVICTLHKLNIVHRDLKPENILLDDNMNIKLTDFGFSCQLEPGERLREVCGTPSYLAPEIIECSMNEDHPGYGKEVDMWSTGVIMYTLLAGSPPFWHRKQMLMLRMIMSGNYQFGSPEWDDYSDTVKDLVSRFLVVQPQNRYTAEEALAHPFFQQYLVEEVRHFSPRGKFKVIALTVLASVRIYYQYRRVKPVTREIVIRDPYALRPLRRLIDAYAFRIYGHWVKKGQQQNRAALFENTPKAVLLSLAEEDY

As to `CN(C)C(=O)O[C@H]1CN[C@H](C#Cc2cc3ncnc(Nc4ccc(OCc5cccc(F)c5)c(Cl)c4)c3s2)C1`, the inhibition amounted to 3.81% in test [1]; 1.04% in test [2]; 1.72% in test [3]; 1.5% in [4]; 4.17% in [5]; 2.31% in test [6]. Also, the inhibition in test [7] was 6.43%; in test [8] it was 1.15%; in test [9], 6.67%; in test [10] it was 0.94%; in test [11] it was 1.09%; in test [12], 0.16%. Further, the inhibition is -0.64% in test [13]; 2.62% in [14]; 2.71% in [15]; 2.94% in test [16]; -0.02% in [17]; -0.09% in [18]. Moreover, the inhibition was found to be 0.1% in test [19] and 0.57% in test [20].
With `NC(=O)c1sc(-n2cnc3ccccc32)cc1OCc1ccccc1Br`, the inhibition in test [1] is 5.83%; in test [2], 1.43%; in [3] it was 5.23%; in test [4] it was 4.71%; in test [5], 10.1%; in [6], 2.14%. Also, the inhibition in test [7] is 11.7%; in [8], 0.25%; in test [9] it was 4.3%; in test [10], 1.95%; in [11], 6.32%; in test [12], -0.54%. For the same compound, the inhibition in test [13] was -0.07%; in [14], 2.76%; in test [15] it was 6.49%; in test [16], 4.32%; in test [17] it was 5.93%; in [18], 0.2%. Further, the inhibition in test [19] is 3.08%; in test [20], -0.36%.
Turning to `NS(=O)(=O)c1ccc(Nc2cc(-c3cccc(O)c3)n[nH]2)cc1`, the inhibition in test [1] stood at 32.5%; in [2], 3.4%; in [3], 9.85%; in [4], 4.37%; in [5], 7.45%; in [6] it was 3.01%. The inhibition in test [7] is 7.14%; in test [8] it was 0.45%; in [9], 5.79%; in [10], 1.86%; in [11], 6.24%; in [12], 0.14%. Further, the inhibition in test [13] was -1.99%; in test [14], 3.73%; in test [15], 12.8%; in test [16], 6.63%; in test [17], 6.34%; in test [18], -0.06%. For the same compound, the values for the inhibition in test [19] and in test [20] were 1.3% and 0.62%, respectively.
For the compound `COc1cc(/C=N/Nc2ncnc3c2cnn3C(C)C)ccc1O`, the inhibition in test [1] amounted to 0.41%; in [2], 0.37%; in test [3], 4.17%; in [4], 26.7%; in test [5], 80.3%; in test [6], 1.07%. Also, the inhibition in test [7] is 5.78%; in test [8] it was 1.33%; in test [9] it was 2.77%; in test [10], -0.89%; in test [11], 1.32%; in test [12] it was -0.76%. Further, the inhibition in [13] was -1.33%; in test [14], 2.28%; in [15] it was 5.02%; in test [16] it was -0.14%; in test [17], 1.57%; in test [18], 0.52%. The values for the inhibition in [19] and in test [20] were 2.04% and 0.9%, respectively.
With `NC(=O)c1cccc(Nc2nccc(Nc3cccc(F)c3)n2)c1`, the inhibition in [1] was 2.35%; in [2], 0.72%; in test [3], 3.28%; in [4], -2.04%; in [5], 2.88%; in test [6], 1.05%. Further, the inhibition is 3.91% in [7]; 0.26% in test [8]; 8.7% in [9]; -1.24% in [10]; 3.47% in test [11]; 1.27% in test [12]. For the same compound, the inhibition in test [13] is 0.17%; in test [14], -0.51%; in [15] it was 3.35%; in test [16], 1.29%; in test [17] it was 0.54%; in [18], -0.04%. Moreover, the inhibition in test [19] is -0.4%; in test [20] it was -0.05%.
Take `OCc1ccc(-c2nc(-c3ccccn3)c(-c3ccc4c(c3)OCO4)[nH]2)cc1`: the inhibition was determined as 4.42% in test [1]; 1.75% in [2]; 2.19% in test [3]; 6.02% in test [4]; 4.4% in [5]; 2.65% in test [6]. Besides, the inhibition in [7] was 2.54%; in [8], 0.41%; in [9] it was 0.09%; in test [10] it was 1.8%; in [11], 2.05%; in [12] it was 0.83%. Also, the inhibition in test [13] was -1.14%; in test [14], 2.77%; in test [15], -6%; in test [16], 5.91%; in test [17] it was 2.21%; in test [18] it was 0.78%. The inhibition is 0.98% in [19] and 0.72% in [20].
As for `CS(=O)(=O)CCNCc1nc(-c2ccc3ncnc(Nc4ccc(OCc5cccc(C(F)(F)F)c5)cc4)c3c2)cs1`, the inhibition in test [1] was 1.92%; in test [2], -0.17%; in [3], 1.58%; in [4], 0.45%; in test [5], 2.55%; in [6], 3.67%. For the same compound, the inhibition in [7] was 7.54%; in test [8], 0.84%; in test [9] it was 6.94%; in test [10], 0.22%; in test [11], 1.07%; in [12] it was 0.16%. Besides, the inhibition in [13] was -0.13%; in test [14], 0.25%; in [15], 3.14%; in [16] it was 2.6%; in test [17], 2.29%; in [18] it was 0.49%. Moreover, the inhibition in [19] is -0.28%; in [20], -0.54%.
